For 18 compounds, inhibition results are on record in PubChem BioAssay AID602405 (Broad Institute, 2012).

The campaign covered roughly 360,000 compounds. About 350 (0.097%) were called active. Rule as the data show it: active = inhibition above about 16% (passing the limit was not always enough); inconclusive = no clear call, values can overlap the other calls; inactive = below that. The list comes from a sample in which actives are over-represented; it also holds similar structures and randomly drawn compounds.

This experiment deals with UDP-N-acetylbacillosamine N-acetyltransferase PglD (Campylobacter jejuni). The experiment is described as follows: blockers of PglD enzyme activity – biochemical, DTNB colorimetric, single point, primary screen (AID 602405). The conditions noted are these: purified PglD enzyme, DTNB colorimetric CoA detection; at 12.5 µM; active compounds read high.
As usually defined, the inhibition is the change of the read-out against control, counted positive when it falls. For the compound `CC=Cc1ccc2n(c1=O)C[C@@H]1[C@@H](CO)[C@H](C(=O)N3CCCCC3)[C@H]2N1C(=O)C1CCC1` (mixture of isomers), the inhibition was 2.61% (inactive). As for `C[C@H]1CN([C@@H](C)CO)C(=O)c2cc(NC(=O)Cn3cnnn3)ccc2O[C@H]1CN(C)S(C)(=O)=O`, the inhibition was -4.84% (inactive). Regarding `C[C@@H]1CN([C@H](C)CO)S(=O)(=O)c2ccc(C#CCC3CCCC3)cc2O[C@H]1CN(C)Cc1ccc(C(=O)O)cc1`, the inhibition is 6.4% (inactive). `Cc1ccc(S(=O)(=O)N(C)C[C@H]2Oc3c(NC(=O)c4ccc(-c5nccs5)cc4)cccc3C(=O)N([C@H](C)CO)C[C@H]2C)cc1`: the inhibition was -3.77% (inactive). The figure for `C[C@@H]1CN([C@H](C)CO)C(=O)c2cc(C#Cc3ccccn3)cnc2O[C@H]1CN(C)CC1CCOCC1` is 14.4% (inactive).

Consider `CC(=O)Nc1ccc(NC(=O)CCCNC(=O)c2ccc(Cl)cc2)cc1`, for which the inhibition is -4.6% (inactive).

As to `C[C@@H]1CN([C@@H](C)CO)C(=O)c2cc(C3=CCCCC3)cnc2O[C@H]1CN(C)CC1CCOCC1`, the inhibition was 4.78% (inactive). In the case of `C[C@@H]1CN([C@@H](C)CO)C(=O)c2cc(C#CCN(C)C)cnc2O[C@@H]1CN(C)Cc1ccccn1`, the inhibition is 3.09% (inactive). `CCNC(=O)Nc1ccc2c(c1)C(=O)N(C)[C@@H]1CC[C@H](CC(=O)NC3CCCCC3)O[C@H]1CO2`: the inhibition was 1.07% (inactive). Turning to `CC(NC(=O)c1ccc(Cl)cc1)C(=O)N1CCCCC1` (stereo not drawn), the inhibition was 24% (active). As to `COc1ccc(CN(C)C[C@@H]2OCCCC[C@H](C)Oc3ccc(NS(C)(=O)=O)cc3C(=O)N([C@@H](C)CO)C[C@H]2C)cc1`, the inhibition was -1.59% (inactive).

Regarding `COc1ccc(S(=O)(=O)Nc2cccc3c2O[C@@H](CN(C)C(=O)NC(C)C)[C@H](C)CN([C@@H](C)CO)C3=O)cc1`, the inhibition is 3.51% (inactive). As for `C[C@@H]1CN([C@H](C)CO)S(=O)(=O)c2ccc(C#Cc3ccccc3F)cc2O[C@@H]1CN(C)C(=O)c1ccc2c(c1)OCO2`, the inhibition was -1.88% (inactive). `CC(C)CN(C[C@@H]1N[C@@H](CO)[C@H]1c1ccccc1)C(=O)CN(C)C`: the inhibition was 5.57% (inactive). Regarding `C[C@H]1CN([C@@H](C)CO)C(=O)c2cccc(NC(=O)Nc3ccccc3)c2O[C@H]1CN(C)S(=O)(=O)c1ccc(Cl)cc1`, the inhibition was 1.05% (inactive). Regarding `CC(=O)N1C[C@@H]2[C@H](c3ccccc31)[C@H](CO)N2Cc1ccc(Cl)cc1`, the inhibition was 2.15% (inactive).

For `CC(C)NC(=O)N[C@H]1C=C[C@H](CC(=O)NCCN2CCCC2)O[C@@H]1CO`, the inhibition was 0.57% (inactive). `OC[C@@H]1Nc2ccc(-c3cccc(F)c3)cc2[C@H]2[C@@H]1CCN2Cc1ccncc1`: the inhibition is -3.81% (inactive).
